The source of these data is PubChem BioAssay AID624337 (National Center for Advancing Translational Sciences (NCATS), 2012).

Each structure is given as a SMILES string. Records with an inconclusive call do not appear. Values without a mark were called inactive. The source made the active and inactive calls. The call rests on the fitted dose curve; in most records, active means well fitted curve in the direction sought with a large enough effect; inconclusive means small, poorly fitted or top-dose-only effect; inactive means flat fitted curve, though single readings scatter.

This experiment is described as follows: Quantitative high throughput screen for delayed death inhibitors of the malarial parasite plastid: Hit Validation with Dd2 at 96hr using Flow Cytometry. The note with it: P. falciparum Dd2 growth; parasitemia, lower = inhibition: at 50 µM (top of the series). An excerpt:
The goal of this screen is to discover new antimalarial compounds that act by inhibiting the development of the apicoplast organelle in the malarial parasite Plasmodium falciparum. Some antibiotics, such as azithromycin and tetracycline, are known to interfere with the apicoplast translational machinery, and have a potent antimalarial effect. […] We developed a cell-based quantitative high throughput screen that leverages this "delayed death" phenotype to enrich for compounds that target the apicoplast. To detect small molecules that cause the delayed death phenotype, erythrocytes infected with firefly luciferase-expressing parasites were incubated with compounds for either one or two generations, corresponding to 48 and 96 hours, respectively. Growth inhibition was detected by a decrease in luciferase activity. Compounds that inhibited parasite growth in the second generation at least five-fold more potently than in the first generation were defined as delayed death inducing. These compounds were selected for confirmatory screening using a flow cytometry based assay. This hit validation assay used the Dd2 cell line and measured at 96 hours. NIH Molecular Libraries Probe Production Network [MLPCN] NIH Chemical Genomics Center [NCGC] MLPCN Grant: R21 NS059500 Assay Provider: David Fidock and Eric Ekland, Columbia University
Test compounds were diluted in 20 microliters of complete media (RPMI 1640 with 0.5% w/v Albumax (GIBCO), 24 mM sodium bicarbonate (Sigma) and 10 ug/mL gentamycin (Gibco)) in clear 384-well plates (Greiner). All liquid handling was conducted using a Bio Tek Precision 2000 pipetting system. Twenty microliters of infected erythrocytes, 0.2% parasitemia (for 48 hour time points) or 0.1% parasitemia (for 96 hour time points) were added to the compound dilutions (1% hematocrit, final concentration; 40 microliters, total culture volume). The assay plates were incubated for 48 hours, or 96 hours, at 37 masculine C in a humidified chamber (Billups- Rothenberg, Del Mar, CA, USA), gassed with 5%CO2/5%O2/ 90%N2. After two generations (96 hours), 5 microliters of culture were harvested and transferred to a second 384 well plate for fluorescent staining. Samples were stained with 30 microliters of 2 x SYBR Green I (Invitrogen) and 150nM MitoTracker Deep Red (Invitrogen) diluted in 0.9% NaCl, 0.2% dextrose (Baxter) supplemented with 2.5% Fetal Calf Serum (Gibco) (saline/FCS). Mature erythrocytes lack nuclei and mitochondria, therefore only parasitized erythrocytes retain the SYBR Green I and MitoTracker Deep Red. After 30 minutes at 37 masculine C, the stained cells were diluted in an additional 60 microliters of saline/FCS. The samples were harvested directly from the 384 well plate using a Hypercyt High Capacity Flow Platform (Intellicyt) paired with a C6 Flow Cytometer (Accuri). The flow cytometry files were analyzed using FlowJo software (FlowJo).
In the case of `O=C(Nc1ccccc1N1CCOCC1)c1cccc(S(=O)(=O)N2CCOCC2)c1`, the Potency is 10.6 µM (active).
On the same count and under the same terms, the value for `CN(C)c1ccc(CN(C(=O)c2ccccc2Br)C2CCS(=O)(=O)C2)cc1` (configuration not stated) was 29.1 µM (active); that for `O=C(CSc1ccc(-c2cccnc2)nn1)Nc1ccccc1C(F)(F)F` was 6.51 µM (active).
On the same count and under the same terms, the same measure for `Cc1ccc(S(=O)(=O)Nc2ccc(C(=O)Nc3ccncc3)cc2)cc1`: 14 µM (active).
In the case of `COc1ccc(NC(=S)N2CCC(Cc3ccccc3)CC2)cc1OC`, the parasitemia, lower = inhibition was 0.714 (active).
As for `CCC(=O)OC1C(N(C)C)CC(C)O[C@H]1O[C@H]1[C@H](C)[C@@H](O[C@H]2CC(OC)[C@@H](O)C(C)O2)[C@H](C)C(=O)O[C@@H](CC)[C@](C)(O)[C@@H](O)[C@H](C)C(=O)[C@@H](C)C[C@]1(C)O` (some centres not stated), the Potency was 4.56 µM (active).
Regarding `COc1ccc2cc3cc(C(=O)Nc4ccc5c(c4)OCO5)oc3nc2c1`, the Potency was 24.9 µM (active).
Same read-out and setting: the value for `CCOc1ccc(NC(=O)C[n+]2ccc(N(C)C)cc2)cc1` was 0.121 µM (active).
On the same count and under the same terms, the same measure for `COc1ccc2c(ccc[n+]2CC(=O)c2ccccc2)c1`: 5.18 µM (active).
Still for that read-out and setting: the same measure for `COc1ccc(C(=O)N2CCN(S(=O)(=O)c3ccc(C)cc3C)CC2)cc1OC`: 29.7 µM (active); for `COc1ccc(CNC(=O)C2CCC(CNS(=O)(=O)c3cccc4cccnc34)CC2)cc1` (configuration not stated): 38.9 µM (active).
For the compound `Cc1ccc(-n2c(-c3ccc(Cl)cc3)c[n+]3c2CCC3)cc1`, the Potency was 0.0825 µM (active).
As for `O=C(c1ccc([N+](=O)[O-])cc1)n1nc(-c2ccccc2)nc1NCc1ccc(F)cc1`, the Potency was 24.6 µM (active).
Still for that read-out and setting: the same measure for `CCOC(=O)c1ccc2c(c1)n(CC)c(/C=C/N(C)c1ccccc1)[n+]2CC`: 0.185 µM (active); for `COc1ccc(Nc2nnc(-c3ccc(C)cc3)c3ccccc23)cc1C(=O)N1CCCCC1`: 25.7 µM (active); for `CC(C)C(=O)NCCSc1c[nH]c2ccccc12`: 5.01 µM (active).
Regarding `CCCc1c(CC)c(=N)c2ccccc2n1C`, the Potency is 0.113 µM (active).
As for `c1csc(CNc2ncnc3nc[nH]c23)c1`, the Potency is 31.3 µM (active).
Regarding `CC1=Nc2cc(C(=O)N3CCCC3)ccc2Sc2ccc(C)cc21`, the parasitemia, lower = inhibition is 0.0412 (active).
As to `N#Cc1cccc(NC(=O)Cn2c3[n+](c4ccc(C(F)(F)F)cc42)CCCCC3)c1`, the Potency is 0.424 µM (active).
Still for that read-out and setting: the same measure for `Brc1cccc(OCCCCN2CCCCC2)c1`: 2.79 µM (active).
`CCOc1ccc(C(=O)Nc2ccc(N3CCN(C)CC3)cc2)cc1`: the parasitemia, lower = inhibition is 0.471 (active).
For the compound `O=C(CNC(=O)C1CCCCC1)OC(C(=O)c1ccccc1)c1ccccc1` (configuration not stated), the parasitemia, lower = inhibition is 0.991 (active).
As for `COc1cccc(CN2CCN(c3nc4nonc4nc3N3CCCCC3)CC2=O)c1`, the Potency is 5.78 µM (active).
`CCCCOc1ccc(N2C(N)=NC(N)=NC23CCCCC3)cc1`: the Potency was 4.34 µM (active).
For the compound `COCCNC(=O)c1cccc(OC2CCN(Cc3cccc(SC)c3)CC2)c1`, the “parasitemia, lower = inhibition” value is 1.86.
Regarding `CCCCN(CCCNC(=O)C1CCN(C(=O)c2cc3sccc3n2C)CC1)Cc1ccccc1`, the Potency is 0.389 µM (active).
On the same count and under the same terms, the same measure for `COc1ccccc1N1CCN(CCC(=O)Nc2ccc(F)cc2)CC1`: 8.91 µM (active).
With `CO[C@@H]1[C@@H](OC2OC(C)C(OC3CC(C)(O)C(OC(=O)CC(C)C)C(C)O3)C(N(C)C)C2O)[C@@H](CC=O)C[C@@H](C)C(=O)/C=C\C2O[C@H]2C[C@@H](C)OC(=O)C[C@H]1OC(C)=O` (some centres not stated), the Potency was 0.0981 µM (active).
Take `Cc1ccc(CN2CCC(n3nccc3NC(=O)c3ccccc3C)CC2)o1`: the Potency is 12.8 µM (active).
Same read-out and setting: the value for `CCc1nc(SCC(=O)Nc2ccc(N(C)C)cc2)n[nH]1` was 15.1 µM (active); that for `Clc1ccc(-c2c[n+](Cc3ccc(Cl)cc3Cl)c3n2CCCCC3)cc1` was 0.244 µM (active).
On the same count and under the same terms, the value for `Cc1c(F)c(N2CCNC(C)C2)cc2c1c(=O)c(C(=O)O)cn2C1CC1` (configuration not stated) was 0.479 µM (active); that for `CCOc1ccc(S(=O)(=O)Nc2cc(S(=O)(=O)N(CC)CC)ccc2N2CCCC2)cc1` was 13.9 µM (active).
Same read-out and setting: the value for `Cc1sc2nc[nH]c(=O)c2c1-c1ccc(Cl)cc1` was 9.78 µM (active).
As to `CCCCN(CCCNC(=O)c1ccc(CS(=O)(=O)c2ccc(OC)cc2)o1)Cc1ccccc1`, the Potency is 1.66 µM (active).
Same read-out and setting: the same measure for `CC(=O)NC[C@@H]1CN(c2ccc(N3CCOCC3)c(F)c2)C(=O)O1`: 18 µM (active).
